High-throughput results from PubChem BioAssay.
KDM5B inhibitor: Primary screen for KDM5B Histone Demethylases FDH-coupled qHTS | Lysine-specific demethylase 5B (Homo sapiens), Q9UGL1 | KDM5B demethylase, FDH-coupled NADH fluorescence (FDH is formaldehyde dehydrogenase) | Potency, µM (top dose mostly 57.7 µM), hits mostly inhibitors | actives 2.6% (n = 220,000); also: potency is read from the fitted curve at half-maximal effect; 0% is about no effect; nearly all actives have a fitted effect of over 70% in size
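qHTS format, multiple compound concentrations. Buffer 50 mM HEPES pH 7.5/0.01% Tween-20; 200 nM KDM5BΔAP final; 10 min compound preincubation; substrate-mix levels 12.5 µM peptide, 25 µM α-KG, 0.25 mM NAD⁺; 30 min RT; ΔRFU.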
SNCA expr inhib: Primary qHTS assay for inhibitors of alpha-synuclein gene (SNCA) expression. HEK-293 SNCA-luciferase knock-in, luminescence, 24 h. Potency, µM (series often up to 57.2 µM), for the others: at the top dose activity change, negative = inhibition, hits mostly inhibitors. actives 0.17% (n = 140,000). AID 1671194, 2021;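 also: potency is read from the fitted curve at half-maximal effect; plate controls were DMSO cells for no effect and cell-free wells for full effect; nearly all actives have a fitted effect of over 45% in size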
SNCA viab count: GF-AFC viability counterscreen for inhibitors of alpha-synuclein gene (SNCA) expression; HEK-293-SNCA-luc viability, GF-AFC fluorescence, 24 h; Potency, µM (titrated, usually from 57.1 µM), without a hit: at the highest dose activity change, negative = cytotoxicity, hits mostly cytotoxic; actives 0.12% (n = 150,000); AID 1671193, 2021;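 also: potency is read from the fitted curve at half-maximal effect; 0% = DMSO-treated cells and -100% = medium-only wells without cells; nearly all actives have a fitted effect of over 30% in size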
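Cytotoxicity counterscreen: after 24 h compound treatment of genome-edited SNCA-luciferase HEK-293 cells, live-cell protease substrate GF-AFC read by fluorescence after 30 min; activity scaled between DMSO (0%) and medium-only (-100%), curves Hill-fitted.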
IP6K1 inh: Primary qHTS assay for small molecule inhibitors of Inositol hexaphosphate kinase 1 (IP6K1); Inositol hexakisphosphate kinase 1 (Homo sapiens), Q92551; IP6K1 kinase, ADP-Glo luminescence, 2 h; hits give low values; activity change, % (series mostly up to about 58 µM); actives 0.81% (n = 140,000); AID 1645851, 2021; in the data active = activity change below about -25%; also: % is scaled to controls: 0 for no effect and ±100 for the full control effect
Target sequence (Q92551 whole entry, looked up): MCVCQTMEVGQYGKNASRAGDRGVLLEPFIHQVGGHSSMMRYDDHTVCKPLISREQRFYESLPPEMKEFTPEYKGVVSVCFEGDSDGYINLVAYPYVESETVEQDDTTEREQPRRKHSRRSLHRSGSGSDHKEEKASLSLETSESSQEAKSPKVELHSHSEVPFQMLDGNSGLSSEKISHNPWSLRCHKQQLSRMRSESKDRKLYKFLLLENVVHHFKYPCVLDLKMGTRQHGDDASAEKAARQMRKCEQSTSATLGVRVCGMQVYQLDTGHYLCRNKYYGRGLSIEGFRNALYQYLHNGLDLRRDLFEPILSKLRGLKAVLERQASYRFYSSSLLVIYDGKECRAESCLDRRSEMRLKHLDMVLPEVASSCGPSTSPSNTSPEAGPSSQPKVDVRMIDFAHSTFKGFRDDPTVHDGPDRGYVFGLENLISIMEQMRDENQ
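ADP-Glo luminescence measures ADP made by human IP6K1 during a 2 h RT reaction with ATP/IP6 (mix at 1.3 mM/130 uM); top library doses 57.5 and 19.1 uM final.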
The depositor's hits bear a star; i = inactive; ? = inconclusive; · = no result given; [ ] = another dose, or the depositor's remark. Sampled rows, rich in hits. Any-hit rate of the full collection: about 2.9%. Unless noted, calls follow the shape of the dose curve; as a rule, active = well fitted curve in the direction sought with a large enough effect; inconclusive = small, poorly fitted or top-dose-only effect, or another doubt; inactive = no such curve, though single readings can be large; an effect the other way counts as inactive or inconclusive.

SMILES | KDM5B inhibitor | SNCA expr inhib | SNCA viab count | IP6K1 inh
N#C/C(=C/c1cccc(F)c1)C(=O)c1c[nH]c2cc(F)ccc12 | i | · | · | ·
Cc1cn2nc(C(=O)NCc3ccccc3F)cc2c(N(C)Cc2ccccc2)n1 | 14µM* | -30% | -1% | -6
Cc1cc(C(=O)NCC2Cn3cccc3CN2Cc2ccccc2)n[nH]1 (centres undefined) | 32µM* | 104% | 4% | -8
CC(C)(Oc1nn(CC2CCOCC2)c2ccccc12)C(=O)NCCc1cccnc1 | ? | -14%[87.6 µM] | -6%[87.6 µM] | -6
Cc1ccc(-c2cc3c(=O)n(CCNC(=O)c4cccc(Cl)c4)ccn3n2)c(C)c1 | 28µM* | 52% | -13% | 0
Cc1cccc(NC(=O)c2oc3c(c2C)-c2[nH]ncc2CC3)c1C | ? | 242% | 1% | -12
COc1ccc(-c2ccnc3nc(-c4ccccc4OC)nn23)cc1OC | 28µM* | 21% | -6% | -5
CC(=O)N1CCN(C(=O)Cn2ccc3cc(Br)ccc32)CC1 | i | · | · | ·
CCCc1nc(C(=O)NCc2nc(C)cc(C(F)(F)F)n2)cs1 | i | 4% | -3% | 5
Cc1ccc(Nc2ccnc(N3CCCC3C(=O)NCC(F)F)n2)cc1 (centres undefined) | · | -10% | -10%[12.5 µM] | 11
COc1ncc(-c2cc(C(=O)NCc3cnn(C)c3)c3c(c2)N(C)CCO3)cn1 | i | -4%[87.6 µM] | -1%[87.6 µM] | -18
CC1Oc2ccc(NC(=O)c3ccc(Cl)cc3)cc2CN(Cc2cc(F)cc(F)c2)C1=O (centres undefined) | ? | -5% | -13% | 17
CN1CCCN(S(=O)(=O)c2cccc(Br)c2)c2ccccc21 | 14µM* | ? | -28% | -2
CC1(COc2ccc3[nH]ccc3c2)COc2ccc(C(=O)NCc3ccco3)cc2N1 (centres undefined) | ? | -26%[87.6 µM] | -4%[87.6 µM] | -12
CSCc1noc(CNC(=O)c2ccc(-c3ccccc3Cl)o2)n1 | 32µM* | -3% | 19% | 21
N#Cc1cccc(CN2CCOC[C@H]2c2ncc(-c3ccc(Cl)s3)[nH]2)c1 | i | 3%[87.6 µM] | -11%[87.6 µM] | 4
CCn1c(=O)c2ccnn2c2ccc(C(=O)Nc3ccc(C)c(F)c3)cc21 | 8.9µM* | -17% | -16% | 5
c1ccc(Nc2cc3c(cn2)NCCN(Cc2ccccn2)C3)cc1 | 35µM* | -2%[87.6 µM] | -9%[87.6 µM] | 3
COc1ccccc1CC(=O)N1CCc2c(nc3cc[nH]n3c2=O)C1 | 28µM* | -20% | 6% | 12
COc1ccc(CN2CCC3(CC2)CC(=O)c2ccccc2O3)cc1 | 35µM* | ? | 5%[87.6 µM] | 7
Cn1cnc2cc(-c3ccccc3)cc(C(=O)NCc3cccnc3)c21 | 32µM* | 15%[87.6 µM] | -10%[87.6 µM] | -1
CN(C)c1ccc2nnc(-c3cc(C(=O)NCCc4ccccn4)ccn3)n2n1 | 35µM* | ? | 10%[87.6 µM] | -10
CCNc1ncc(C(=O)N2CCN(CCCCOC)CC2)cn1 | 25µM* | 11% | 1% | -11
COc1ccc(-c2ccnc(-c3nnc(C)n3CCN(C)C)c2)cc1OC | 28µM* | -9%[87.6 µM] | -1%[87.6 µM] | -6
CNC(=O)c1cc(C2CC2)nc2c1c(C1CCN([S+](=O)([O-])c3cccc(C(F)(F)F)c3)CC1)nn2C | · | · | · | -14
SMILES | KDM5B inhibitor | SNCA expr inhib | SNCA viab count | IP6K1 inh
O=C(NCc1ccccc1)c1nc(S(=O)(=O)Cc2ccccc2)ncc1Cl | ? | ? | ? | -5
CC(=O)Oc1c(-c2ccc(NC(=O)C(C)C)cc2)c(-c2ccc(F)cc2)nn1-c1ccc(F)cc1 | ? | 1% | 6% | 2
Cc1cc(C)c(CNC(=O)c2nc(-c3cccc(O)c3)cc3c2ccn3C)c(=O)[nH]1 | 35µM* | 3%[87.6 µM] | -29%[87.6 µM] | 14
O=C(c1cccc(O)c1)N1CC=C(c2cnc3cnc(-c4ccccc4)cn23)CC1 | 28µM* | -22%[87.6 µM] | -1%[87.6 µM] | -7
Cc1nccn1CCN(C)c1ccc(-c2nc(COc3ccccc3)no2)cn1 | 22µM* | -30% | 5% | 3
COC(=O)/C=C/C(=O)N(O)CCCCNCc1ccc(COC(=O)Nc2cccc3ccccc23)cc1 | · | · | 24µM* | -3
O=C(c1ccsc1)N1CCCC2(C1)Nc1cccnc1NC2=NCc1ccccc1 (centres undefined) | 28µM* | 22% | -1% | 0
COCC(=O)N[C@H]1C[C@H]2C(=O)Nc3ccc(-c4cccs4)cc3C(=O)N2C1 | 35µM* | 23%[87.6 µM] | 1%[87.6 µM] | 6
CC(=O)Nc1nc2c(C)cc(NS(=O)(=O)c3ccc(F)cc3)cc2s1 | i | · | · | ·
O=C(Cn1nc2c(cc1=O)CCCCC2)NC1CCCc2c1[nH]c1c(Cl)cccc21 (centres undefined) | i | -10% | 13% | 7
COC(=O)N(C)Cc1cccc(N2CCN([S+](=O)([O-])c3c(Cl)cccc3Cl)CC2)c1 | · | · | · | 6
CC(C)NC(=O)c1cc(-c2ccc(Cl)nc2)nc2c1cnn2C | 56µM* | 35% | -1% | -12
Cc1cccc(-c2ccc(C=O)cc2)c1 | 45µM* | -2%[87.6 µM] | 7%[87.6 µM] | -15
Cc1ccc(C(=O)Nc2sc3c(c2C(=O)N2CCN(C)CC2)CCCCC3)cc1 | i | · | · | ·
c1ccc(-n2cc(CN3CCCCC3c3ccccn3)nn2)cc1 (centres undefined) | 28µM* | 17% | -7% | -16
CC12CC3(C)CC(CC(=O)O)(C1)CC(CC(=O)O)(C2)C3 | i | · | · | ·
CCN(Cc1ccc(Br)s1)C(=O)CCl | i | · | · | ·
O=C(NC1CCCCC1)c1ccc2nnc(-c3cccnc3)n2c1 | · | -6%[87.6 µM] | -3%[87.6 µM] | 25
CCOC(=O)N1CCN(S(=O)(=O)c2ccc(OCC)c(C)c2)CC1 | i | · | · | ·
COc1ccccc1Cn1c(=O)c(C(=O)N2CCC(c3ccccc3)CC2)nc2cccnc21 | · | -24% | -16% | 4
O=C(C1CCCN1C(=O)c1ccc(C(F)(F)F)cc1)N1CCC(N2Cc3ccccc3C2=O)CC1 (centres undefined) | · | -18% | -22% | 3
O=C(O)CCCC(=O)N[C@H]1CO[C@H]2[C@@H]1OC[C@@H]2Nc1nccc(-c2cccc(F)c2)n1 | 35µM* | -5%[87.6 µM] | 1%[87.6 µM] | -9
Cc1cc(-c2cc(-c3cccs3)nc3c(C)noc23)ccn1 | 28µM* | -32%[87.6 µM] | -13%[87.6 µM] | -15
Cc1ccnc(NC(=O)C2CC(=O)N(c3n[nH]c4cccc(F)c34)C2)c1 (centres undefined) | i | -15% | 5% | 3
